Assay results reported in PubChem BioAssay (NCATS).
Inconclusive results are not listed. Unmarked numbers belong to inactive results. Calls of active or inactive are those of the source. The call rests on the fitted dose curve; in most records, active means well fitted cell-killing curve with a large enough effect; inconclusive means small, poorly fitted or top-dose-only effect; inactive means no such curve, though single readings can be large or run the other way.

test: qHTS of pediatric cancer cell lines to identify multiple opportunities for drug repurposing: Primary screen for SK-N-MC cells (AID 1347093); details: SK-N-MC viability, CellTiter-Glo luminescence, 48 h; series mostly up to 46 µM; activity change, negative = cytotoxic: at the top concentration
Excerpt: Drug repurposing or repositioning has been offered as a strategy for drug development in oncology programs. This approach has special potential for childhood cancers and other rare or orphan diseases, where the expected return on new drug development has been a disincentive to pharmaceuticals.
In this project we exploit the poly-pharmacology of drugs to discover new indications via phenotypic screening of a panel of 19 well-characterized cell lines derived from solid tumors seen in children and adolescents. The goal is to identify approved drugs with previously unrecognized anticancer properties that has the potential to reveal new mechanisms and biological processes involved in carcinogenesis or drug resistance. We employed a titration-based paradigm (quantitative high-throughput screening or qHTS), where all compounds were tested at multiple concentrations for their effect on cell viability. Concentration-response curves (CRCs) were derived directly from the primary screen, and both potency and efficacy values were used to identify compounds with robust bioactivity profiles. We screened the NIH Chemical Genomics Center (NCGC) Pharmaceutical Collection (NPC) and Mechanism Interrogation Plate (MIPE) small molecule collections of approved and investigational compounds against these cell lines; and measured metabolically active cells after 48 hours of compound treatment as a proxy for cell viability.
Assay Submitter: Nathalia J. Martinez, National Center for Advancing Translational Sciences, National Institutes of Health, Rockville, MD, USA; email: natalia.martinez@nih.gov
[1] Shen, M et al. Quantitative high-throughput phenotypic screening of pediatric cancer cell lines identifies multiple opportunities for drug repurposing. Oncotarget 2017 Dec 19;9(4):4758-4772. PMID 29435139.
The cells were obtained from University of North Carolina (UNC), Pediatric Preclinical Testing Program (PPT), and Coriell Institute (CI).
qHTS cell viability assay:
Cells were assayed in growth media at a density of 500-1,000 cells/well. Five microliters of cells were dispensed into 1,536-well, white, solid-bottom, TC-treated plates (Greiner Bio One) using a multidrop dispenser and incubated at 37 degrees C, 5% CO2, under a humidified atmosphere for 5 hours. Twenty-three nanoliters of compounds and controls (neutral control DMSO or positive control bortezomib at final concentration of 2.3 µM) were subsequently transferred by Kalypsys pintool. For primary screens, the MIPE collection was tested at 11-point dilutions (final concentrations range from 0.78 nM to 46 µM) and the NPC collection at 8-point dilutions (final concentrations range from 0.59nM to 46 µM). Compounds tested in follow-up screens were assayed at 11-point dilutions. Cells were incubated for 48 hours, followed by addition of 3 uL of CellTiter-Glo (Promega). After a 15 min incubation at room temperature, samples were analyzed for luminescence intensity using a ViewLux High-throughput CCD imager equipped with clear filters.
Potency means the concentration at half of the fitted maximal effect.

Row | SMILES | Potency | activity change, negative = cytotoxic
1 | O=c1c(O)c(-c2ccc(O)c(O)c2)oc2cc(O)ccc12 | 20.9 µM (active) | 
2 | CC(C)OC(=O)[C@H](C)N[P@](=O)(OC[C@H]1O[C@@H](n2ccc(=O)[nH]c2=O)[C@](C)(F)[C@H]1O)Oc1ccccc1 |  | -25.5%
3 | CN(C)c1ccc(C(=O)NCCCCCCC(=O)NO)cc1 | 0.332 µM (active) | 
4 | COc1cc2c(cc1OC)[C@@H]1C(=O)c3ccc4c(c3O[C@@H]1CO2)C=CC(C)(C)O4 | 0.148 µM (active) | 
5 | CCC(C(=O)O)C1CCC(C)C(C(C)C(O)C(C)C(=O)C(CC)C2OC3(C=CC(O)[C@@]4(CC[C@](C)(C5CC[C@@](O)(CC)C(C)O5)O4)O3)C(C)CC2C)O1 (stereo not given in full) | 0.187 µM (active) | 
6 | Oc1ccc([C@@H]2Oc3ccc(O)cc3[C@@H]3CCC[C@@H]32)cc1 | 4.18 µM (active) | 
7 | Cc1cnc(Nc2ccc(N3CCN(C)CC3)cc2)nc1Nc1cccc(S(=O)(=O)NC(C)(C)C)c1 | 1.05 µM (active) | 
8 | N#CC(=Cc1ccc(O)c(O)c1)C(=O)NCc1ccccc1 | 14.8 µM (active) | 
9 | C[C@H](NCc1ccc(OCc2cccc(F)c2)cc1)C(N)=O | 2.64 µM (active) | 
10 | CCN1CCN(C(=O)N[C@H](C(=O)N[C@@H]2C(=O)N3C(C(=O)O)=C(CSc4nnnn4C)CS[C@@H]23)c2ccc(O)cc2)C(=O)C1=O |  | -14.8% [at 9.22 µM]
11 | CO[C@@H]1[C@@H](O)[C@H](O)[C@@H](n2c3c(Cl)cccc3c3c4c(c5c6cccc(Cl)c6[nH]c5c32)C(=O)NC4=O)O[C@@H]1CO | 0.0662 µM (active) | 
12 | COc1ccc([C@@H]2CNC(=O)C2)cc1OC1CCCC1 | 0.469 µM (active) | 
13 | C[C@@H](Cc1cc2c(c(C(N)=O)c1)N(CCCO)CC2)NCCOc1ccccc1OCC(F)(F)F |  | 57.2%
14 | COc1cc(C)c(Sc2cnc(NC(=O)c3ccc(CNC(C)C(C)(C)C)cc3)s2)cc1C(=O)N1CCN(C(C)=O)CC1 (stereo not given) | 2.09 µM (active) | 
15 | C[C@H](NC(=O)C(C#N)=Cc1cccc(Br)n1)c1ccccc1 | 11.8 µM (active) | 
16 | OC[C@H]1OC(O)C[C@@H](O)[C@H]1O (stereo not given in full) |  | -13.9%
17 | CC(C(C)N1CC(=O)NC(=O)C1)N1CC(=O)NC(=O)C1 (stereo not given) | 0.743 µM (active) | 
18 | N#CNC(=NCCCCCCOc1ccc(Cl)cc1)Nc1ccncc1 | 0.0033 µM (active) | 
19 | C=CC(=O)Nc1cc(NC(=O)c2ccc(C)c(NC(=O)c3ccno3)c2)cc(C(F)(F)F)c1 | 10.5 µM (active) | 
20 | CCOc1cc2c(c(F)c1OCC)C(=N)N(CC(=O)c1cc(N3CCOCC3)c(OC)c(C(C)(C)C)c1)C2 | 0.833 µM (active) | 

Row | SMILES | Potency | activity change, negative = cytotoxic
21 | Cc1ncc(-c2ccnc(Nc3ccc(S(C)(=O)=O)cc3)n2)n1C(C)C | 2.35 µM (active) | 
22 | O=C(O)C=Cc1ccc(Cn2ccnc2)cc1 |  | -19.4%
23 | C#C[C@]1(O)CC[C@@H]2[C@@H]3CCc4cc(O)ccc4[C@H]3CC[C@@]21C | 11.8 µM (active) | 
24 | CCCNC(=O)[C@H]1O[C@H]1C(=O)N[C@H](C(=O)N1CCC[C@@H]1C(=O)OC)C(C)CC (stereo not given in full) | 2.64 µM (active) | 
25 | CC(=O)OC[C@@H]1O[C@@H](n2ccc(=O)[nH]c2=O)[C@H](OC(C)=O)[C@H]1OC(C)=O |  | -27%
26 | CC(=O)O[C@H]1C[C@@H]2CC[C@H]3[C@H]4C[C@H]([N+]5(C)CCCCC5)[C@@H](OC(C)=O)[C@@]4(C)CC[C@@H]3[C@@]2(C)C[C@H]1[N+]1(C)CCCCC1 |  | -6.41%
27 | COc1cc([C@@H]2c3cc4c(cc3[C@H](O)[C@H]3COC(=O)[C@@H]23)OCO4)cc(OC)c1OC | 0.0743 µM (active) | 
28 | COc1cc(OC)c(C=CS(=O)(=O)Cc2ccc(OC)c(NCC(=O)O)c2)c(OC)c1 | 0.0935 µM (active) | 
29 | OCc1ccccc1O[C@@H]1O[C@H](CO)[C@H](O)[C@H](O)[C@H]1O |  | -5.4%
30 | FC(F)c1nc2ccccc2n1-c1nc(N2CCOCC2)nc(N2CCOCC2)n1 | 0.059 µM (active) | 
31 | CCn1c(=O)c2c(nc(C=Cc3ccc(OC)c(OC)c3)n2C)n(CC)c1=O | 18.7 µM (active) | 
32 | C=C1C[C@@]2(O)O[C@@]3(C[C@H]2C(C)C)[C@H](C)CC[C@H]13 |  | 13.6%
33 | CN1[C@H]2CC(OC(=O)[C@@H](CO)c3ccccc3)C[C@H]1[C@H]1O[C@H]12 (stereo not given in full) |  | -23.3% [at 16.1 µM]
34 | C[C@H](CCC(=O)O)[C@H]1CCC2C3C[C@H](O)[C@@H]4C[C@H](O)CC[C@]4(C)C3CC[C@@]21C (stereo not given in full) |  | 14.7%
35 | OC[C@@H](O)[C@@H](O)[C@H](O)[C@@H](O)CO |  | 1.64%
36 | Cc1ccccc1C(=O)Nc1ccc(C(=O)N2CCCC(O)c3cc(Cl)ccc32)c(C)c1 (stereo not given) |  | -20.2%
37 | Cc1ccc2nc(NCCN)c3ncc(C)n3c2c1 | 1.66 µM (active) | 
38 | C[C@]12C=CC(=O)N[C@@H]1CC[C@H]1[C@H]3CC[C@@H](C(=O)Nc4cc(C(F)(F)F)ccc4C(F)(F)F)[C@@]3(C)CC[C@@H]12 |  | -8.46%
39 | CC(=O)ON=C1C(c2c(O)[nH]c3cc(Br)ccc23)=Nc2ccccc21 | 0.0118 µM (active) | 
40 | CC(=O)OCC(=O)[C@@]1(O)CC[C@H]2[C@@H]3CCC4=CC(=O)CC[C@]4(C)[C@@H]3C(=O)C[C@@]21C |  | -15.3%
